Compounds with a hit are over-represented: about 3.8% of the library has one in this group of screens.
ATXN2 expr inh = inhibitors of ATXN2 expression | HEK-293 ATXN2-luciferase reporter, luminescence, 24 h | Potency, µM (highest dose often 57 µM), hits mostly inhibitors | 360,000 tested, 0.72% active | AID 1745845; note: nearly all actives have a fitted effect of over 55% in size
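qHTS (up to 57 uM final) was run with 24 h compound exposure of reporter cells at 37 °C. Each well was multiplexed: SteadyGlo luminescence measured ATXN2-luciferase expression after a fluorogenic Gly-Phe-AFC viability readout (25 uM final).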
Nrf2 inh = Nrf2 pathway inhibition; A549 ARE-Fluc reporter, luciferase luminescence, 18-24 h; Potency, µM (titrated, usually from 46 µM), hits mostly inhibitors; 360,000 tested, 2.1% active; note: nearly all actives have a fitted effect of over 60% in size
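A549 ARE_Fluc cells (5000/well, 5% FBS OPTI-MEM) pre-incubated 2 h, then treated with compounds 18-24 h at 37C/5% CO2 in concentration-response. CellTiter-Fluor viability read first; BugLite luciferase luminescence after 15 min at room temperature gives Nrf2 activity.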
HepG2 viability = HepG2 cytotoxicity, counter-screen for TGF-b inhibitors; 410,000 tested, 0.76% active; HepG2 CAGA-GFP viability, ATP luminescence, 18 h; Potency, µM (titrated, usually from 46.1 µM), hits mostly cytotoxic; AID 588856
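HepG2 CAGA-GFP cells (1000/well, DMEM with 1% FBS) received compound, then TGF-beta at 500 pg/mL final, and were incubated 18 hours at 37 degrees C. Viability was read by CellTiter-Glo luminescence. Media-only wells were set as complete cell-killing and DMSO as no toxicity.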
ATXN viability = cell viability loss in ATXN counter-screen; Potency, µM (titrated, usually from 56.7 µM), usual class: cytotoxic; S2 cells (HEK-293 line with an ATXN2-luciferase reporter) viability, CellTiter-Fluor protease fluorescence, 24 h; 400,000 tested, 0.49% active; AID 651635; note: nearly all actives have a fitted effect of over 40% in size
A549 tox = A549 cytotoxicity, counter-screen for Nrf2 inhibitors; A549 ARE-Fluc cells, CellTiter-Fluor viability, 18-24 h; Potency, µM (top dose mostly 46 µM), hits mostly inhibitors; 390,000 tested, 0.16% active; AID 504648
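A549 ARE_Fluc cells in 5% FBS OPTI-MEM were exposed to compounds in concentration-response for 18-24 h at 37 deg C. Viability was read by CellTiter-Fluor fluorescence (Ex 405/Em 525) after 30 min, before the luciferase read.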
TGFb inhibitor = inhibitors of TGF-b signaling | HepG2 CAGA-GFP TGF-b/SMAD3 reporter, GFP fluorescence, 18 h; TGF-beta stimulated, 500 pg/mL final | Potency, µM (highest dose often 46.1 µM), hits mostly inhibitors | 410,000 tested, 1.2% active; note: nearly all actives have a fitted effect of over 65% in size
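Using HEPG2 CAGA-GFP reporter cells at 1000 cells/well, we pinned test compounds, stimulated with recombinant TGF-beta (500 pg/mL final) and measured total well GFP after 18 h.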
A number is an active result; 0 = inactive; ? = inconclusive; - = not tested or not shown; ! = a repeat was not active; [ ] = another dose, or the depositor's remark. Calls come from the whole dose curve; as a rule, active = well fitted curve in the direction sought with a large enough effect; inconclusive = small, poorly fitted or top-dose-only effect, or another doubt; inactive = no such curve, though single readings can be large; an effect the other way counts as inactive or inconclusive.

SMILES	ATXN2 expr inh	Nrf2 inh	HepG2 viability	ATXN viability	A549 tox	TGFb inhibitor
CCSC(=O)N1c2ccc(OC)cc2C=CC1C#N (stereo unspecified)	0	?	0	?	0	?
O=C(c1ccc([N+](=O)[O-])o1)N1CCc2ccccc2C1	-	?	0	0	0	?
CCCC(=O)NC(c1ccco1)c1cc([N+](=O)[O-])c2cccnc2c1O (stereo unspecified)	?	?	0	0	?	0
COc1cccc(CNc2nc3cc(-c4cccc(Cl)c4)sc3c(=O)n2C)c1OC	0	-	0	0	-	?
COc1ccccc1C(c1nnnn1Cc1ccco1)N1CCN(c2cccc(C)c2C)CC1 (stereo unspecified)	?	12µM	0	0	0	0
O=C(COC(=O)c1cc([N+](=O)[O-])ccc1NCCO)Nc1cccc(S(=O)(=O)N2CCCC2)c1	0	0	0	0	0	0
Cc1ccc(-c2nn(CC(=O)NCc3cc(-c4nn(C)c(=O)c5ccccc45)ccc3C)c(=O)c3ccccc23)cc1	11.2µM	?	3.55µM	12.6µM	0	0
O=C(CN(c1ccc(Br)cc1)S(=O)(=O)c1ccc(Cl)c([N+](=O)[O-])c1)NCCc1ccccc1	0	0	0	?	0	0
Cc1ccc2nc(NC(=O)c3cc(-c4ccco4)nc4ccccc34)sc2c1	0	23µM	0	0	0	0
COc1cc(/C=C2\SC(=O)N(c3ccc(Cl)cc3)C2=O)cc([N+](=O)[O-])c1O	0	?	0	0	16µM	0
CC(=O)N1CCc2cc(S(=O)(=O)N3c4ccccc4CC3C)ccc21 (stereo unspecified)	0	14.6µM	0	?	0	0
COc1ccc(-n2c(CNC(=O)c3cccc4ccccc34)nnc2SC)cc1	-	-	-	0	-	-
COc1ccc(S(=O)(=O)Nc2cccc(C(C)=O)c2)cc1Br	0	?	0	0	0	?
Cc1cccc(N2C(=O)N3[C@H]4c5ccccc5OC[C@@H]4[C@@H](c4ccccc4)[C@@]3(C)C2=O)c1	0	0	0	0	0	0
Cc1cc(OCc2cc(C(=O)N3CCN(C)C(=O)[C@@H]3C)no2)cc(C)c1Cl	?	21µM	0	0	0	?
O=C(c1ccc(COc2ccc(Cl)cc2)o1)N1CCN(Cc2ccc3c(c2)OCO3)CC1	?	23µM	0	?	0	0
CCCCC(F)(F)[C@@]1(O)CC[C@H]2[C@H](CC(=O)[C@@H]2CCCCCCC(=O)O)O1	?	-	-	0	-	-
CC1=C(C(=O)N(C(C)C)C(C)C)CC(CC(=O)NCCc2ccccn2)C(=O)N1CCCN1CCCC1=O (stereo unspecified)	0	-	0	0	-	0
Cc1nn(Cc2c(Cl)cccc2Cl)c(C)c1NC(=O)c1cn(-c2ccccc2)nc1-c1ccccc1	13µM	12µM	0	13µM	13µM	0
Cc1cccc(C)c1-n1nnnc1SCc1nc(N)nc(N(C)C)n1	0	-	0	0	-	5.6µM
COc1ccc(N2CCN(CCC(=O)c3ccc4ccccc4c3)CC2)cc1	0	0	0	0	0	11µM
COc1ccc(S(=O)(=O)N2CCN(CCCOc3ccc(F)cc3)CC2)cc1OC	0	23µM	0	0	0	0
N#Cc1cccc(C#N)c1Oc1ccc(S(=O)(=O)Nc2ccc(Cl)cc2)cc1	-	?	0	0	0	?
COc1ccc2cc1Oc1ccc(cc1)CC1c3c(cc(OC)c4c3Oc3cc5c(cc3O4)CCNC5C2)CCN1C (stereo unspecified)	10.6µM	?	0	8.44µM	?	10µM
Cn1nc(-c2ccncc2)nc2c(=O)n(C)c(=O)nc1-2	-	2.31µM	0	-	2.91µM	1.26µM
SMILES	ATXN2 expr inh	Nrf2 inh	HepG2 viability	ATXN viability	A549 tox	TGFb inhibitor
CCOC(=O)Cn1nc(C)c(NC(=O)COc2ccccc2)c1C	0[11.3 µM]	0	0	0	0	0
COc1c(Cl)cc(Br)c(OC)c1C(=O)NC(=O)Nc1nc(C)cc(C)n1	0	0	0	0	0	0
COCCNC(=O)c1c[nH]c2ccc(S(=O)(=O)N3CCc4ccccc43)cc2c1=O	-	16µM	0	0	0	0
O=C1C(Cl)=C(N2CCCCC2)C(=O)C(Cl)=C1c1cnc(N2CCCCC2)s1	?	0	0	?	-	0
CC1=NNC(=O)/C1=C\c1cn(-c2ccccc2)nc1-c1ccccc1	?	?	10µM	27µM	?	8.9µM
CC1(C)CC(=O)C2=C(C1)OC1=C(C(=O)CC(C)(C)C1)C2c1ccc(O)c([N+](=O)[O-])c1	-	0	0	?	0	0
O=C1C[C@H]2C=CCc3cccc(c32)CN1Cc1cccc(F)c1	-	-	0	-	-	0
COc1ccc(/C=C/C(=O)N2CCN(c3ccccc3)CC2)cc1S(=O)(=O)N1CCOCC1	0	13µM	0	?	0	0
Cc1c(CCNC(=O)c2ccc(Br)o2)sc2nc(-c3ccc(Cl)cc3)nn12	-	-	0	-	0	11µM
c1ccc(-c2nc(N3CCCCCC3)c3ccccc3n2)nc1	?	-	0	11µM	?	0
NC1=NC[C@@H](CC2CCCCC2)N1CCc1cc(C(F)(F)F)cc(C(F)(F)F)c1	20µM	0	0	18µM	0	?
CCN1C(=NCc2cccc(C(F)(F)F)c2)N[C@@H](c2cccc(C(F)(F)F)c2)C(C(=O)OC)=C1C	-	-	0	-	-	3.55µM
COc1ccc(N(CC(=O)Nc2cc(C)ccc2C)S(=O)(=O)c2c(C)noc2C)cc1	0	?	0	0	0	0
C#C[C@]1(O)CC[C@H]2[C@H]3CCc4cc(OC)ccc4[C@H]3CC[C@@]21C	0	-	-	-	-	-
O=C(c1cccc(Cl)c1)N1CCC(N2CCC(C(=O)N3CCCC3)CC2)CC1	0	0	0	-	0	0
Cc1ccc(CNC(=O)c2ccc(CSCc3c(F)cccc3Cl)o2)cc1	0	-	0	0	0	16µM
Oc1ccc(-c2nc3ccccc3s2)cc1	-	0	0	0	0	?
CC(C)c1ccc(N2C(=O)CSC23C(=O)N(Cc2ccccc2F)c2ccccc23)cc1 (stereo unspecified)	0	0	0	0	0	0
CC1CN(C(=O)N2CCC(C(=O)NCc3ccccc3F)CC2)c2cc(Cl)ccc2O1 (stereo unspecified)	-	0	0	-	0	0
CCC(=O)N1c2ccc(S(=O)(=O)NCCc3ccc(OC)c(OC)c3)cc2CC1C (stereo unspecified)	0	?	0	0	0	0
CCOc1cc(/C=N/N=C(\N)c2nonc2N)cc(Br)c1OCc1cccc2ccccc12	?	20.6µM	11.2µM	?	?	?
O=C(NC1CCSc2ccccc21)c1ccccc1Br (stereo unspecified)	0	0	0	0	0	0
CC1(C)CC(=O)C2=C(C1)NC(Nc1nc3ccccc3o1)=NC2c1cccc(O)c1 (stereo unspecified)	-	21µM	0	-	?	?
Cc1ccc(OCC(=O)N/N=C\c2ccc(-c3cccc(C(=O)O)c3)o2)c(C)c1	0	0	0	0	0	?
Cc1ccc(/C=N\NC(=O)c2ccc3c(c2)OCO3)o1	0	0	0	0	0	0
